From PubChem BioAssay
In the library only some 31% were active in any assay of this set; here they are far more common.
CYP2C19 activ: cytochrome P450 2C19 (human) activation; recombinant CYP2C19, luciferin-H EGE luminescence; active compounds read high; 0 = fully inhibited enzyme, 1 = untreated enzyme; 96,000 tested, under 10 active; P33261; activation factor at 5 µM;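 active means activation factor of at least 2 at 5 µM in the primary screen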;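 further: 0 = wells with 2.5 mM tranylcypromine and 1 = vehicle-only wells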
Target sequence (P33261 whole entry, looked up): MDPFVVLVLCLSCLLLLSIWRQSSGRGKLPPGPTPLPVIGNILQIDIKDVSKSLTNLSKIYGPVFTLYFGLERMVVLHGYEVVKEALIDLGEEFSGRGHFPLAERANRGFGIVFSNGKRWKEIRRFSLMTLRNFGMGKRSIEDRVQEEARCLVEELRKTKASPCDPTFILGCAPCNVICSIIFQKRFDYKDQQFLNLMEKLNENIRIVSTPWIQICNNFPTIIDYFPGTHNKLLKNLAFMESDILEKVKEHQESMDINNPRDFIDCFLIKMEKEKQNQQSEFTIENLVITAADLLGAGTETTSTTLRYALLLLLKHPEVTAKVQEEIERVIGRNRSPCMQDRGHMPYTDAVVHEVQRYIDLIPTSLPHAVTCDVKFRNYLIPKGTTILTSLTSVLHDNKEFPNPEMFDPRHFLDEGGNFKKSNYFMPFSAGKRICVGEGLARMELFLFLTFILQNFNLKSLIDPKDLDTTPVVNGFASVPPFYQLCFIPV
CYP2C9 activ: CYP2C9 (human) activation; activation factor at 5 µM; recombinant CYP2C9, luciferin-H conversion, luminescence; active compounds read high; factor 1 = untreated enzyme, 0 = blocked; AID 1024; P11712; 96,000 compounds, 1.4% hits;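 active means activation factor of 2 or more for CYP2C9 at a 5 µM dose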;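 further: 0 = sulfaphenazole-blocked wells and 1 = vehicle-only wells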
CYP2C19 inh: human CYP2C19 inhibition | inhibition, % at 5 µM | 96,000 compounds, 21% hits | AID 778 | P33261 | CYP2C19 Supersomes, luciferin-H EGE luminescence, 30 min;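 active means CYP2C19 inhibition above a set limit at 5 µM in the primary screen, cut at about 50% in these data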;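 further: plate controls were negative control wells for no effect and 2.5 mM tranylcypromine positive control for full effect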
CYP2C9 inh: human CYP2C9 inhibition. AID 777. 96,000 compounds, 20% hits. inhibition, % at 5 µM. CYP2C9 Supersomes, luciferin-H conversion, luminescence;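 active means blocking of liver enzyme CYP2C9 beyond about 50% at 5 µM, limit read from the data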
An asterisk follows results filed as active.

SMILES | CYP2C19 activ | CYP2C9 activ | CYP2C19 inh | CYP2C9 inh
CCCCN(Cc1ccccc1)S(=O)(=O)c1cc(Br)cc2c1N(C(C)=O)C(C)C2 (stereo not given) | 0.6 | 0.1 | 38.2 | 95.0*
CC(C)NC(=O)c1cc2nc(-c3ccco3)cc(C(F)(F)F)n2n1 | 1 | 0.9 | 3.3 | 8.1
COc1ccccc1CNC(=O)c1ccc(NS(=O)(=O)c2c(C)noc2C)cc1 | 0.9 | 0.2 | 11.7 | 78.5*
CCOCC(=O)Nc1nc2ccc(OCC)cc2s1 | 0.5 | 0.7 | 51.5* | 31.9
Cc1cc(N2CCCCC2)nc(N2CCOCC2)n1 | 1 | 0.8 | -4.6 | 16.4
COc1ccc(F)cc1S(=O)(=O)NC1CCCC1 | 0.2 | 0.7 | 80.1* | 31.8
COc1ccc(OC)c(C2Nc3nc4ccccc4n3C(C)=C2C(=O)Nc2ccc(C)cc2C)c1 (stereo not given) | 0.9 | 0.9 | 9.6 | 10.5
Cc1cc(C)c2cc(CN(CCO)C(=O)Nc3ccc(F)cc3)c(=O)[nH]c2c1 | 0.3 | 0.6 | 74.2* | 38.4
O=C(Cc1ccccc1)Nc1nnc(-c2ccco2)s1 | 0.6 | 0.6 | 40.8 | 36.3
Cc1n[nH]c(=O)n1-c1cccc(C(F)(F)F)c1 | 1.1 | 1 | -6.6 | 1.3
Cc1ccc2nc(N3CCN(C(=O)c4cccs4)CC3)c(C#N)cc2c1 | 0.7 | 0.6 | 29.8 | 41.2
Cc1ccc(OCCNC(=O)C2CC(=O)N(c3ccc(C)cc3)C2)cc1 (stereo not given) | 0.6 | 0.9 | 37.2 | 5.2
CC(C)CC(c1nnnn1CCc1ccccc1)N1CCN(C(=O)c2ccco2)CC1 (stereo not given) | 0.2 | 0 | 80.1* | 98.5*
COc1ccc(Cl)cc1Nc1nc(-c2sc(NC(=O)c3ccco3)nc2C)cs1 | 0.6 | 0.4 | 43.1 | 62.5*
N#C/C(=C\c1ccc(N2CCCC2)c([N+](=O)[O-])c1)c1nc2ccccc2[nH]1 | 0.7 | 0.8 | 30.6 | 20.0
C=CCn1c(SCC#N)nc2c(c1=O)C(C)(C)Cc1ccccc1-2 | 0.7 | 0.6 | 27.8 | 40.8
CCOC(=O)C1CCN(C(=O)COc2ccc(Br)cc2)CC1 | 0.2 | 0.4 | 82.2* | 64.9*
CN(C)c1ccnc(-n2cccc2/C=N/OCc2cccc(F)c2)c1C#N | 0 | 0.5 | 96.6* | 46.0
CCOc1ccccc1C(=O)Nc1cc(Cl)ccc1O | 1.1 | 1.3 | -9.4 | -26.8
O=C(OC(C(=O)NCc1cccs1)c1ccc(F)cc1)c1ccco1 (stereo not given) | 0.7 | 0.6 | 29.6 | 40.8
FCCCOc1ccc(/C=N/OCc2ccc(Cl)cc2)cc1 | 0.9 | 0.9 | 7.0 | 9.5
Cc1ccc(NC(=O)c2cc(NC(=O)C3CC=CCC3C(=O)O)ccc2N2CCOCC2)cc1 (stereo not given) | 1.1 | 1 | -6.8 | 1.3
COc1ccccc1CN(Cc1cc2cc(C)ccc2[nH]c1=O)Cc1nnnn1Cc1ccco1 | 0 | 0 | 98.7* | 97.7*
O=c1oc2c(CN3CCCCC3)c(O)ccc2cc1-c1nc2ccccc2[nH]1 | 0.5 | 0.5 | 54.0* | 52.5*
CCCn1c(N)c(N2CCCCC2)c(=O)n(CC(=O)Nc2ccccc2)c1=O | 0.6 | 0.6 | 37.1 | 43.8
SMILES | CYP2C19 activ | CYP2C9 activ | CYP2C19 inh | CYP2C9 inh
CCc1cc2c(SCC(=O)c3cccs3)ncnc2s1 | 1.1 | 0.9 | -9.4 | 9.9
COc1ccc(S(=O)(=O)N2CCSC2c2ccc(OC)c(OC)c2)cc1 (stereo not given) | 0.4 | 2* | 63.4* | -96.5
COc1ccc(OC)c(Nc2nc(N)nc(CSc3nnc(N)s3)n2)c1 | 0.8 | 0.7 | 19.2 | 28.2
CCC(=O)OCc1c(C(F)(F)F)nn(C)c1Sc1ccc(F)cc1 | 0.4 | 0.6 | 61.1* | 41.3
Cc1ccc(CSc2nnc(-c3ccco3)o2)cc1 | 0.5 | 0.4 | 48.1 | 62.6*
Cc1c(C(=O)NCc2ccco2)sc2nc(-c3ccccc3)cn12 | 0.7 | 0.6 | 28.7 | 40.3
CCC(=O)Nc1ccc2nc(SCC(=O)N3CCCC3)sc2c1 | 0.9 | 0.8 | 12.4 | 15.6
CN(C)S(=O)(=O)N1CCC(C(=O)O)(c2ccccc2)CC1 | 1.2 | 1 | -17.6 | -1.1
O=C1CCCC2=C1C(c1cccs1)Nc1ccc3ncccc3c12 (stereo not given) | 0.1 | 0.1 | 94.6* | 94.5*
COC(=O)c1ccc(COC(=O)c2ccc(CS(=O)(=O)c3ccc(C)cc3)cc2)cc1 | 1 | 0.6 | 0.4 | 43.4
Cc1ccccc1OC(=O)CCC(=O)OCCCC(F)(F)C(F)(F)F | 0.5 | 0.6 | 54.3* | 41.0
CCn1c(=O)c(C(=O)NCCNCCO)c(O)c2ccccc21 | 0.8 | 1.3 | 24.7 | -26.5
CCn1c(SCc2nc3ccccc3s2)nnc1-c1ccccc1 | 0 | 0.8 | 99.0* | 20.3
C=CCSC1=C(C#N)C2(CCCCC2)C(C#N)C(=O)N1 (stereo not given) | 0.4 | 0.2 | 58.3* | 83.2*
C=CCn1c(COc2ccc(F)cc2)nnc1SCC(=O)N1CC(=O)Nc2ccccc21 | 0.5 | 2.1* | 47.7 | -109.8
Cc1cc(C)n(C(=O)CCCC(=O)n2nc(C)cc2C)n1 | 0.8 | 1.2 | 18.2 | -20.1
Cc1cccc(NC(=S)NC(NC(=O)OCc2ccccc2)C(Cl)(Cl)Cl)c1 (stereo not given) | 0.2 | 0.2 | 76.7* | 75.7*
COc1ccc(NC(=O)Cn2c(=O)sc3ccccc32)c(OC)c1 | 0.1 | 0.5 | 90.3* | 49.9
Cc1csc(Sc2ccc([N+](=O)[O-])cc2C(=O)OCC(=O)NC2CCCC(C)C2C)n1 (stereo not given) | 0.4 | 0.5 | 57.8* | 50.3*
COc1ccc(NC(=O)CN2CCC3(O)CCCCC3C2c2cc(OC)ccc2OC)cc1 (stereo not given) | 0.3 | 0.2 | 71.0* | 79.9*
O=C(CCC(=O)N(CC(=O)NC1CCCCC1)c1ccc2c(c1)OCO2)Nc1ccccn1 | 0.6 | 0.6 | 38.9 | 44.4
COc1ccc(CNC(=O)c2ccc(NS(=O)(=O)c3c(C)noc3C)cc2)cc1 | 1 | 0.4 | -2.7 | 58.2*
Cc1nc(CCN2C(=O)c3ccccc3C2=O)n[nH]1 | 1 | 0.9 | -1.2 | 5.6
CCOc1ccc(N(CC(=O)NC2CCCC2)C(=O)CCCC(=O)Nc2ccccn2)cc1 | 0.8 | 0.9 | 19.6 | 13.5
Cc1cc(NCc2ccccn2)nc2ccccc12 | 0.4 | 3* | 56.2* | -197.4
SMILES | CYP2C19 activ | CYP2C9 activ | CYP2C19 inh | CYP2C9 inh
CC(C)(C)C1CCC2(CC1)Nc1cccc3cccc(c13)N2 | 0 | 0.2 | 95.9* | 80.5*
O=[N+]([O-])c1ccc(-c2cc(-c3ccncc3)nc3ccc4ccccc4c23)cc1 | 1 | 0.7 | 4.2 | 26.3
CN(C)c1ccc(CNCCC2(O)CCOC(C)(C)C2)cc1 (stereo not given) | 0.5 | 1 | 53.4* | 4.5
CC1(C)OC(=O)C(C(c2ccccc2)C(C#N)C(N)=O)=C(O)O1 (stereo not given) | 1.2 | 1.2 | -20.0 | -22.1
CC1(C)N=C(/C=N/O)CN1O | 1.1 | 1.1 | -14.0 | -14.0
Cc1sc(NC(=O)c2ccco2)nc1-c1ccc2c(c1)CC(C)N2C(=O)C1CC1 (stereo not given) | 0.7 | 0.9 | 34.6 | 13.5
